# Test results as given in PubChem BioAssay (NCATS).
# Inconclusive results are not listed. Entries that show only a call come without a potency. The source made the active and inactive calls. The call rests on the fitted dose curve; in most records, active means well fitted cell-killing curve with a large enough effect; inconclusive means small, poorly fitted or top-dose-only effect; inactive means flat fitted curve, though single readings scatter.
# Assay: Cell Viability - LYMP2-018 (AID 985);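 further: compound exposure lasted 24 hr at 37 °C; nearly all actives have a fitted effect of over 50% in size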
# Conditions: LYMP2-018 lymphoblastoid cells, viability (qHTS); series mostly up to 92.2 µM
# Excerpt: NIH Chemical Genomics Center [NCGC]
# NIH Molecular Libraries Screening Centers Network [MLSCN]
# National Institutes of Environmental Health Sciences [NIEHS]
# National Toxicology Program [NTP]
# We have developed a 1536-well cell-based assay for quantitative high throughput screening (qHTS) against a number of cell lines to determine in vitro cytotoxicity of small molecules. This particular assay uses a human lymphoblastoid cell line (LYMP2-018) purchased from Coriell Institute for Medical Research.
# NCGC Assay Protocol Summary:
# The CellTiter-Glo luminescent cell viability assay (Promega) is a homogeneous method to measure the number of viable cells in culture. The end point readout of this assay is based on quantitation of intracellular ATP, an indicator of metabolic activity, using the luciferase reaction. Luciferase catalyzes the oxidation of beetle Luciferin to oxyluciferin and light in the presence of ATP. The luminescent signal is proportional to amount of ATP present.
# Using the CellTiter-Glo luminescent cell viability assay, the amount of cellular ATP was measured in the lymphoblastoid cell line with complete culture medium following compound treatment for 24 hours. The assay was performed in opaque white Kalypsys 1536-well plates. In the screen, tetraoctylammonium bromide was used as positive control. Library compounds were measured for their ability to cause acute toxicity in the cell line, as reflected by a decrease in intracellular ATP levels, in a concentration-dependent manner. […] AC50 values were determined from concentration-response data modeled with the standard Hill equation.
# qHTS protocol for CellTiter Glo lymphoblastoid cellular assay
# [Step] [Parameter] [Value] [Description]
# 1. Reagent; 5 uL; 2500 lymphoblastoid cells/well
# 2. Time; 5 hr; 37 C incubation
# 4. Controls; 23 nL; Tetraoctylammonium bromide 6.4pM to 92 uM
# 5. Time; 24 hr; 37 C incubation
# 6. Reagent; 5 uL; CellTiter Glo reagent
# 7. Time; 30 min; Room Temperature
# 8. Detection; Luminescence; Viewlux plate reader
# Keywords: cell viability, cytotoxicity, lymphoblastoid cell line, luminescence, NTPHTS, NTPHTS_NCGC, NIEHS, DSSTox, MLSMR, MLSCN, NIH Roadmap, qHTS, NCGC
# Potency means the concentration at half of the fitted maximal effect.
row,Compound,Potency
1,CC(C)c1cccc(C(C)C)c1O,inactive
2,COC(=O)C(c1ccccc1)C1CCCCN1 (centres undefined),inactive
3,O=C(O)CCCc1ccc(N(CCCl)CCCl)cc1,31.6 µM (active)
4,C[C@]12CCC(=O)C=C1CC[C@@H]1[C@@H]2CC[C@]2(C)C(=O)CC[C@@H]12,inactive
5,NCCc1ccc(O)cc1,inactive
6,CCOC(=O)CC(SP(=S)(OC)OC)C(=O)OCC (centres undefined),inactive
7,C[C@]12CCC(=O)C=C1CC[C@@H]1[C@@H]2CC[C@@]2(C)[C@H]1CC[C@]2(C)O,inactive
8,COP(=S)(OC)Oc1ccc(SC)c(C)c1,inactive
9,COc1cc(OC)c(OC)cc1C=O,inactive
10,CCCC(C)(COC(N)=O)COC(N)=O,inactive
11,C[C@]1(O)CC[C@H]2[C@@H]3CCC4=CC(=O)CC[C@]4(C)[C@@]3(F)[C@@H](O)C[C@@]21C,inactive
12,Clc1ccc(C(c2ccc(Cl)cc2)C(Cl)(Cl)Cl)cc1,inactive
13,CC(C)NC(C)C,inactive
14,Nc1ccccc1,inactive
15,CN1C[C@H](C(=O)N[C@]2(C)O[C@@]3(O)[C@@H]4CCCN4C(=O)[C@H](Cc4ccccc4)N3C2=O)C=C2c3cccc4[nH]cc(c34)C[C@H]21,inactive
16,CCC(C)(C)c1ccc(O)cc1,inactive
17,Nc1ccccc1C(=O)O,inactive
18,Oc1ccc(Cl)cc1,inactive
19,O=P1(N(CCCl)CCCl)NCCCO1 (centres undefined),inactive
